Here are results for 21 compounds from PubChem BioAssay AID720492 (Broad Institute, 2013).

The nature of the experiment: miR-27b level by RT-PCR, dose response, miR-122 / miR-27b project, Huh7 cells, cherry-pick, activator set (AID 720492). The following applies: Huh7 miR-27b levels, qRT-PCR, 48 h; series mostly up to 35 µM. In general terms: Real-time PCR tracks product formation cycle by cycle.

Activity calls are given as the source filed them.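 Rule for the calls: active = unnormalized dose curve rising to cross level 40 at or below the top tested dose; inconclusive = flat fit at moderately raised activity, or poor fit; inactive = the rest.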

For the compound `C[C@H](CO)N1C[C@H](C)[C@H](CN(C)C(=O)C2CCOCC2)Oc2cc(C#Cc3ccncc3)ccc2S1(=O)=O`, the compound was called inactive. In the case of `CN1C(=O)c2cc(NC(=O)c3cccc(F)c3)ccc2OC[C@@H]2O[C@@H](CC(=O)O)CC[C@@H]21`, the result was inactive. Under `C[C@@H]1CN([C@@H](C)CO)S(=O)(=O)c2ccc(C#Cc3ccncc3)cc2O[C@@H]1CN(C)C(=O)C1CCOCC1` stands “inactive”; under `CN1C(=O)c2cc(NC(=O)c3cccc(F)c3)ccc2OC[C@H]2O[C@H](CC(=O)O)CC[C@H]21`, “inactive”; under `C[C@@H]1CN([C@H](C)CO)S(=O)(=O)c2ccc(C#Cc3ccncc3)cc2O[C@@H]1CN(C)C(=O)C1CCOCC1`, “inactive”. The same measure for `Cc1cccc(NC(=O)Nc2ccc3c(c2)C(=O)N(C)[C@@H]2CC[C@@H](CC(=O)NCc4ccccc4Cl)O[C@H]2CO3)c1`: “inactive”. Under `C[C@H](CO)N1C[C@H](C)[C@@H](CN(C)C(=O)C2CCOCC2)Oc2cc(C#Cc3ccncc3)ccc2S1(=O)=O` stands “inactive”; under `COc1cccc(C(=O)Nc2ccc3c(c2)C(=O)N(C)C[C@@H](OC)[C@@H](C)CN[C@@H](C)CO3)c1`, “inactive”.

As for `Cc1cccc(NC(=O)Nc2ccc3c(c2)C(=O)N(C)[C@@H]2CC[C@H](CC(=O)NCc4ccccc4Cl)O[C@H]2CO3)c1`, the result was inactive. On to `CO[C@@H]1CN(C)C(=O)c2cc(NS(=O)(=O)c3ccc(Oc4ccccc4)cc3)ccc2OC[C@H](C)NC[C@@H]1C`, for which the result was inactive.

Regarding `C/C=C/c1cnc2c(c1)C(=O)N([C@@H](C)CO)C[C@H](C)[C@H](CN(C)S(=O)(=O)c1ccc(OC)cc1)O2`, the compound was classed as inactive. Under `COCC(=O)N(C)C[C@H]1Oc2cc(-c3ccccc3F)ccc2S(=O)(=O)N([C@H](C)CO)C[C@H]1C` stands “inactive”; under `CN1C(=O)c2cc(NC(=O)c3cccc(F)c3)ccc2OC[C@@H]2O[C@H](CC(=O)O)CC[C@@H]21`, “inactive”; under `CN1C(=O)c2cc(NC(=O)c3cccc(F)c3)ccc2OC[C@H]2O[C@@H](CC(=O)O)CC[C@H]21`, “inactive”. The same measure for `COc1cccc(-c2ccc3c(c2)O[C@H](CN(C)C(=O)C2CCOCC2)[C@H](C)CN([C@@H](C)CO)S3(=O)=O)c1`: “inactive”; for `COc1ccc(S(=O)(=O)N(C)C[C@@H]2Oc3ncc(/C=C/c4ccccc4)cc3C(=O)N([C@@H](C)CO)C[C@@H]2C)cc1`: “inactive”. Under `C[C@H]1CN([C@@H](C)CO)C(=O)c2cc(C#Cc3ccccc3F)cnc2O[C@H]1CN(C)C(=O)C1CCCCC1` stands “inactive”. In the case of `C[C@H]1CN([C@@H](C)CO)C(=O)c2cc(C#Cc3ccccc3F)cnc2O[C@@H]1CN(C)C(=O)C1CCCCC1`, the result was inactive. Under `C[C@H]1CN([C@@H](C)CO)C(=O)c2cc(-c3ccc(C#N)cc3)cnc2O[C@H]1CN(C)C(=O)c1ccccc1` stands “inactive”; under `C[C@H]1CN([C@@H](C)CO)C(=O)c2cc(-c3ccc(C#N)cc3)cnc2O[C@H]1CN(C)C(=O)Nc1ccc(C(F)(F)F)cc1`, “inactive”. The same measure for `COCC(=O)N(C)C[C@@H]1Oc2ncc(-c3ccc(C#N)cc3)cc2C(=O)N([C@@H](C)CO)C[C@@H]1C`: “inactive”.
